Assay results published in PubChem BioAssay AID651551 (Sanford-Burnham Center for Chemical Genomics, 2012).

Experiment: GAPDH versus PEG-3 reporter suppression – cell-based, luminescence, counter-screen for PEG-3 promoter inhibitor project, SAR follow-up (AID 651551)
Conditions: HeLa PEG-Prom / GAPDH luciferase reporter, 6 or 24 h, run 1, 6 h; at 99 µM (top of the series)
Work on `O=C(Nc1nc2ccccc2s1)c1nn(-c2ccccc2)c(=O)c2ccccc12` yielded an inhibition % (higher = more inhibition) of 27%. Work on `Cc1cc(NC(=O)c2ccccc2)n(-c2nc3ccccc3[nH]2)n1` yielded an inhibition % (higher = more inhibition) of 21.2%. Work on `Cc1cc(NC(=O)c2ccccc2C(F)(F)F)n(-c2nc3ccccc3[nH]2)n1` yielded an inhibition % (higher = more inhibition) of 89.3%. For `Cc1ccc(Cl)cc1Nc1nc(-c2sc(NC(=O)c3ccco3)nc2C)cs1`, the inhibition % (higher = more inhibition) was 35.5%. `Cc1cc(NC(=O)c2ccccc2C)n(-c2nc3ccccc3[nH]2)n1` showed an inhibition % (higher = more inhibition) of 44.4%. `COc1ccc(Cl)cc1Nc1nc(-c2sc(NC(=O)c3ccccc3)nc2C)cs1` showed an inhibition % (higher = more inhibition) of 44.4%. Molecule `CCCn1nc(C(=O)Nc2nc(-c3ccccn3)cs2)c2ccccc2c1=O` has an inhibition % (higher = more inhibition) of 81.9%. With `COc1ccccc1Nc1nc(-c2sc(NC(=O)c3ccco3)nc2C)cs1` the inhibition % (higher = more inhibition) was 51%. `Cc1nc(NC(=O)c2ccccc2)sc1-c1csc(Nc2ccccc2)n1` gave an inhibition % (higher = more inhibition) of 81.9%. Molecule `COc1ccc(-n2nc(C(=O)NCC(=O)Nc3cc(OC)c(OC)c(OC)c3)c3ccccc3c2=O)cc1OC` has an inhibition % (higher = more inhibition) of 29.5%. Work on `CCn1nc(C(=O)Nc2nc(-c3ccccn3)cs2)c2ccccc2c1=O` yielded an inhibition % (higher = more inhibition) of 38.3%. With `Cc1nc(NC(=O)c2ccccc2)sc1-c1csc(Nc2ccccc2Cl)n1` the inhibition % (higher = more inhibition) was 32%. With `Cc1cc(NC(=O)c2ccccc2)n(-c2nc3ccccc3n2C)n1` the inhibition % (higher = more inhibition) was 28.6%. Work on `COCCCNC(=O)c1ccc(Cn2c(=O)c3ccccc3n(Cc3ccccc3C#N)c2=O)cc1` yielded an inhibition % (higher = more inhibition) of 25.3%. `COc1ccc(-n2nc(C(=O)NCC(=O)Nc3cccc(OC)c3)c3ccccc3c2=O)cc1` gave an inhibition % (higher = more inhibition) of 31.1%. In the case of `CCCn1nc(C(=O)Nc2nc3ccccc3s2)c2ccccc2c1=O`, the inhibition % (higher = more inhibition) is reported as 42.8%. `Cc1cc(NC(=O)c2cccc(C)c2C)n(-c2nc3ccccc3[nH]2)n1` showed an inhibition % (higher = more inhibition) of 13.7%. In the case of `O=C(Nc1nccs1)c1nn(-c2ccccc2)c(=O)c2ccccc12`, the inhibition % (higher = more inhibition) is reported as 28%. `CCn1cc(C(=O)NCc2ccco2)c(=O)c2cc(S(=O)(=O)N3CCCC3)ccc21` showed an inhibition % (higher = more inhibition) of 37.8%. Molecule `CCCn1nc(C(=O)Nc2nc(-c3ccncc3)cs2)c2ccccc2c1=O` has an inhibition % (higher = more inhibition) of 44.4%. `O=C(Nc1nc(-c2ccccc2)cs1)c1nn(-c2ccccc2)c(=O)c2ccccc12` showed an inhibition % (higher = more inhibition) of 32.8%. `Cc1nc(NC(=O)c2ccccc2)sc1-c1csc(Nc2cccc(Cl)c2C)n1` gave an inhibition % (higher = more inhibition) of 27%. `COc1ccc(-n2nc(C(=O)NCC(=O)Nc3ccc(OC)c(OC)c3)c3ccccc3c2=O)cc1` showed an inhibition % (higher = more inhibition) of 69.4%.
